# Gal4-VP16 FLuc – Gal4-VP16 reporter inhibition counter-screen. Potency, µM (highest dose often 53.6 µM), usual class: inhibitors. actives 3.5% (n = 310,000). Drosophila S2 Gal4-VP16 UAS-luciferase, luminescence, 20 h. AID 2546;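 further: Gal4-VP16 expression switched on by copper sulfate through the metallothionein promoter; nearly all actives have a fitted effect of over 50% in size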
# uPA surface inh – blocks generation of uPA at the cell surface | cell surface uPA generation assay, qHTS | Potency, µM (top dose mostly 38.3 µM), hits mostly inhibitors | actives 0.31% (n = 330,000) | AID 540303; active means well fitted inhibition curve with a large enough effect; inconclusive means small, poorly fitted or top-dose-only effect; inactive means no such curve, though single readings can be large or run the other way; tested in mouse RAW 264.7 cells; further: nearly all actives have a fitted effect of over 55% in size
# BCR signal inh – chronic active BCR signaling inhibition | ABC-DLBCL IkBa-CBG/CBR reporter, luminescence ratio, 4 h | Potency, µM (highest dose often 46.1 µM), actives largely listed as inhibitors | actives 0.05% (n = 340,000) | AID 493014; active means well fitted inhibition curve with a large enough effect in the signal ratio, with a control signal flat, not every such curve was filed as active; inconclusive means small, poorly fitted or top-dose-only effect, or effect the other way, or a change in a side signal; the % refers to the signal ratio
#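 TMD8 human ABC-DLBCL cells with doxycycline-inducible IκBα–green luciferase fusion and unfused red luciferase, in 0.5% FBS medium; compounds up to 46 uM, 4 h at 37C. Green/red luminescence ratio, filter-overlap corrected, fitted to concentration-response curves.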
# a7 integrin act – integrin-mediated muscular dystrophy alleviation activation; alpha7betagal myoblasts, beta-gal FDG fluorescence, 48 h; Potency, µM (doses to about 38.3 µM), most hits filed as activators; actives 0.064% (n = 350,000); AID 624291; further: nearly all actives have a fitted effect of over 60% in size
#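 alpha7betagal+/- myoblasts (passage 13, 250/well) treated 48 h at 37C with compounds at 1:260 dilution of DMSO stock. Lysed, then beta-galactosidase activity read as FDG fluorescence (ex 480/em 540) after 30 min, with pre-read for autofluorescence.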
# RORg inh – ROR gamma (mouse) transcription inhibition | Drosophila S2 Gal4-RORgamma UAS-luciferase reporter, 20 h | Potency, µM (doses to about 53.6 µM), actives largely listed as inhibitors | AID 2551 | P51450 | actives 5.4% (n = 310,000); further: nearly all actives have a fitted effect of over 60% in size
# Target sequence (P51450 whole entry, looked up, the tested form may be a part): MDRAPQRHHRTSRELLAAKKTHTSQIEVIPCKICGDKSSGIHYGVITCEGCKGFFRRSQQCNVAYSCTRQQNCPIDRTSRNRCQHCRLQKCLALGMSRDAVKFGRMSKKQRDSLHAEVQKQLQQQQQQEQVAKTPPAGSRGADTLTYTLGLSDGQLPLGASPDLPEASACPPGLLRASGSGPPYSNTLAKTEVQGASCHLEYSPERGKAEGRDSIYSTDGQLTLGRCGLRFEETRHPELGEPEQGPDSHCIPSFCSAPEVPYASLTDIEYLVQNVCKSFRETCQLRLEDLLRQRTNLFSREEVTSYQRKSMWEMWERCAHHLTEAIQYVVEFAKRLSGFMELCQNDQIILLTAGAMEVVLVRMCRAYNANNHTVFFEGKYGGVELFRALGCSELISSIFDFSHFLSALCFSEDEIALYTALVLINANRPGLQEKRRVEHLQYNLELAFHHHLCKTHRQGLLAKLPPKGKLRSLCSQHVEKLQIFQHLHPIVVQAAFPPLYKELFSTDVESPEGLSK
#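 Read-out: Photinus luciferase luminescence; inhibitors lower reporter signal. Insect Schneider cells with Gal4-ROR gamma fusion under metallothionein promoter, UAS reporter; 700 uM final copper sulfate induction, 20 hr, ambient temperature.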
# Mito fusion yeast – mitochondrial division inhibition or fusion activation. S. cerevisiae fusion-defective mutant growth rescue, CellTiterGlo 48 h. AID 485298. Potency, µM (highest dose often 46.1 µM), hits mostly activators. actives 0.23% (n = 320,000); further: nearly all actives have a fitted effect of over 45% in size
#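 Temperature-sensitive fusion-defective S. cerevisiae (e.g. fzo1-1, mgm1-5) were grown with compound in YPEG medium (3% ethanol, 3% glycerol) for 48 hours at 37C. Growth rescue was measured as viability by CellTiterGlo luminescence after 10 minutes at ambient.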
# Numbers stand for hits; n = inactive; u = inconclusive; x = not tested or not shown; [ ] = dose if it differs, or a comment. The list is not random: actives were taken first. Their share in the collection is about 5.5%. Unless noted, the call rests on the fitted dose curve; in most records, active means well fitted curve in the direction sought with a large enough effect; inconclusive means small, poorly fitted or top-dose-only effect, or another doubt; inactive means no such curve, though single readings can be large; an effect the other way counts as inactive or inconclusive.
SMILES,Gal4-VP16 FLuc,uPA surface inh,BCR signal inh,a7 integrin act,RORg inh,Mito fusion yeast
CCCCC(=O)NNC(=S)NC(=O)c1cccc([N+](=O)[O-])c1,0.89µM,n,n,n,1µM,n
CCCCNc1nc(Cl)nc(Nc2ccc(C)cc2)n1,x,n,x,n,x,x
Cc1nc2ccccn2c1C(=O)NNS(=O)(=O)c1ccc(C(C)(C)C)cc1,16µM,n,n,n,n,n
Cc1cc(NC(=O)c2ccc(Cl)cc2)n(CCOC(=O)c2ccc(Cl)cc2)n1,16µM,n,n,n,u,u
Cc1oc(-c2ccc(-c3ccccc3)cc2)nc1CN(C)C1CCOC1 (stereo not given),u,n,u,n,14µM,n
C[C@H](O)C(N)C(=O)O (stereo not given in full),n,x,x,x,n,x
COc1ccc(-n2cc3ccc([N+](=O)[O-])cc3n2)cc1,n,n,u,n,n,n
CCC(NC(=S)NCc1ccc(F)cc1)c1ccc(C(C)C)cc1 (stereo not given),3.98µM,u,u,n,2.82µM,n
N/C(=N\OC(=O)c1ccc(Cl)cc1)c1ccccn1,10µM,x,u,n,8.91µM,n
O=C(N/N=C/c1ccc([N+](=O)[O-])o1)c1cc2ccccc2o1,u,2.5µM,n,n,u,n
COc1ccc(NC(=O)N(O)C2(C#N)CCCCC2)cc1,x,n,x,n,x,x
COc1ccc(C)cc1N(C(=O)c1ccc(C#N)cc1)C1=NC(C)(C)CS1,n,n,n,n,n,n
CCN(CC)CCCNC(=O)c1ccc2c(c1)NC(=O)C(CS(=O)(=O)Cc1ccc(F)cc1Cl)N2 (stereo not given),x,x,n,x,x,x
CCOc1ccccc1N1C(=O)c2ccc(C(=O)Nc3cccnc3)cc2C1=O,12.6µM,n,n,n,n,n
C=C(C)C(O)/C=C/c1cccc(OC)c1 (stereo not given),n[10 µM],x,x,x,u,x
CN(C(=O)CSc1nc2ccccc2s1)c1c(N)n(Cc2ccccc2)c(=O)[nH]c1=O,n,n,n,n,n,n
COc1ccccc1C(C(=O)NC1CCCC1)N(C(=O)c1csnn1)C1CC1 (stereo not given),n,n,n,n,n,3.2µM
OCCNc1c2ccccc2nc2c(F)c(F)c(F)c(F)c12,7.9µM,n,u,n,10µM,n
CCN(CC(=O)Nc1c(F)cccc1F)C(=O)C1CCCO1 (stereo not given),x,x,x,n,x,x
CSc1cccc(NC(=O)C2CCCN(c3ncnc4c3nc3n4CCCCC3)C2)c1 (stereo not given),n,n,n,n,n,n
NS(=O)(=O)c1ccc(CCNC(=O)c2ccc[nH]c2=S)cc1,11µM,n,u,n,u,n
COc1ccc(C(=O)NCc2ccc3c(c2)CCN3C(=O)c2ccc(Cl)cc2)c(OC)c1,x,x,n,x,x,x
COc1ccc(Cl)cc1NC(=O)CN(C)C1CCCCC1,n,n,n,n,n,n
CC(NC(=O)C(C(=O)c1cccc([N+](=O)[O-])c1)n1cc(Cl)ccc1=O)c1ccccc1 (stereo not given),n,n,n,n,n,n
CC(=O)N(C1=C(N2CCOCC2)C(=O)c2ccccc2C1=O)c1ccc(C(=O)O)cc1,11.2µM,n,u,n,u,n
SMILES,Gal4-VP16 FLuc,uPA surface inh,BCR signal inh,a7 integrin act,RORg inh,Mito fusion yeast
Cc1cc(C)n(CCc2nc(-c3ccc(C)o3)cs2)n1,11.2µM,n,u,n,u,n
Cc1nnsc1C(=O)NC1CCCc2c1cnn2-c1cc(F)cc(F)c1 (stereo not given),n,n,n,n,n,n
NC(=O)CCCCC1CCSS1 (stereo not given),n,x,x,x,n[10 µM],x
c1ccc2c(C3=NNC(=NC4CC4)SC3)c[nH]c2c1,10µM,n,n,n,10µM,n
O=C1NC(=S)N(C(=O)c2ccc(F)cc2)/C1=C/c1ccccc1,n,n,n,n,n,n
COc1cc(C2Oc3ccccc3C=C2[N+](=O)[O-])cc(OC)c1OC (stereo not given),13µM,u,u,n,u,n
COc1ccccc1C(=O)Nc1ccc(Br)cc1C,n,n,n,n,n,n

# Screening results (PubChem)
